PubChem BioAssay (NCATS)
Results filed as inconclusive are left out. A call without a number means that no potency is given here. Activity calls are given as the source filed them. The call rests on the fitted dose curve; in most records, active means well fitted inhibition curve with a large enough effect; inconclusive means small, poorly fitted or top-dose-only effect; inactive means flat fitted curve, though single readings scatter.

What follows are compounds tested on CP256 (assay: qHTS profiling for inhibitors of Plasmodium falciparum proliferation (AID 504749; further: nearly all actives have a fitted effect of over 60% in size)). Conditions: P. falciparum in erythrocytes, SYBR Green DNA, 72 h; series mostly up to 28.7 µM.
Outline: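 Readout was DNA-dye fluorescence from lysed cultures, ex 485/em 535 nm. Parasitized red cells had grown 72 h with compound; data scaled between 0.29 uM artemisinin and DMSO wells and corrected using vehicle-only plates.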
Potency means the concentration at half of the fitted maximal effect.

**Q.** `Cn1nnc2c(C(N)=O)ncn2c1=O` was tested. Which Potency did it give?
**A.** Its Potency is “inactive”.

**Q.** With `CC(C)OC(=O)C(C(=O)OC(C)C)=C1SC=CS1` as the compound, how does the Potency read?
**A.** The Potency was “inactive”.

**Q.** With `CC1=NN(c2ccccc2)C(=O)C1` as the compound, how does the Potency read?
**A.** The Potency was “inactive”.

**Q.** How did the Potency turn out when `COC(=O)Nc1nc2ccc(Sc3ccccc3)cc2[nH]1` was run?
**A.** The Potency was “inactive”.

**Q.** How did the Potency turn out when `CCc1c2c(nc3ccc(OC(=O)N4CCC(N5CCCCC5)CC4)cc13)-c1cc3c(c(=O)n1C2)COC(=O)[C@]3(O)CC` was run?
**A.** Its Potency is “inactive”.

**Q.** With `Cc1noc(NS(=O)(=O)c2ccc(N)cc2)c1C` as the compound, how does the Potency read?
**A.** Its Potency is “inactive”.

**Q.** For `CN1CCN(c2c(F)cc3c(=O)c(C(=O)O)cn4c3c2OCN4C)CC1`, which Potency is on record?
**A.** The Potency was “inactive”.

**Q.** For `S=P(N1CC1)(N1CC1)N1CC1`, which Potency is on record?
**A.** The Potency was “inactive”.

**Q.** How did the Potency turn out when `CC[C@H](NC(C)C)[C@H](O)c1ccc(O)c2[nH]c(=O)ccc12` was run?
**A.** The Potency was “inactive”.

**Q.** Which Potency does the source give for `CC[C@H](C)C(=O)O[C@H]1C[C@@H](C)C=C2C=C[C@H](C)[C@H](CC[C@@H]3C[C@@H](O)CC(=O)O3)[C@H]21` here?
**A.** Its Potency is “inactive”.

**Q.** `CC(C)(Sc1cc(C(C)(C)C)c(O)c(C(C)(C)C)c1)Sc1cc(C(C)(C)C)c(O)c(C(C)(C)C)c1` was tested. Which Potency did it give?
**A.** The Potency was “inactive”.

**Q.** For `Cc1ncc([N+](=O)[O-])n1CCO`, which Potency is on record?
**A.** The Potency was “inactive”.

**Q.** With `CCCc1cc(C(N)=S)ccn1` as the compound, how does the Potency read?
**A.** Its Potency is “inactive”.

**Q.** Which Potency does the source give for `CCCN[C@H]1CCc2nc(N)sc2C1` here?
**A.** The Potency was “inactive”.

**Q.** How did the Potency turn out when `COC(=O)Nc1nc2ccc(C(=O)c3ccccc3)cc2[nH]1` was run?
**A.** Its Potency is “inactive”.

**Q.** With `CC(C)(C#N)c1cc(Cn2cncn2)cc(C(C)(C)C#N)c1` as the compound, how does the Potency read?
**A.** The Potency was “inactive”.

**Q.** How did the Potency turn out when `O=C(O)c1cc(=O)[nH]c(=O)[nH]1` was run?
**A.** The Potency was “inactive”.

**Q.** For `CNS(=O)(=O)Cc1ccc2[nH]cc(CCN(C)C)c2c1`, which Potency is on record?
**A.** Its Potency is “inactive”.

**Q.** With `CCOc1cc(N)c(Cl)cc1C(=O)NCC1CN(Cc2ccc(F)cc2)CCO1` (centres undefined) as the compound, how does the Potency read?
**A.** The Potency was 2820 nM (active).
